# Among all 69,000 compounds or so, about 1,000 (1.4%) showed an effect of 50% or more. The sample as a whole holds a higher share of strong results than the screen did.
# Test system: Leishmania donovani
# Test: Leishmania intramacrophage assay
# Format: functional, organism-based
# Design: scale not given: in the data most compounds retested in dose-response had high values
smiles,measurement,setting,value
Cc1ccc(S(=O)(=O)N2CCc3nc(C4CCNCC4)ncc3C2)cc1.Cl,Percent Effect,"30 µM, 30.03 µM",-1.201%
Cl.O=S(=O)(c1ccc(Cl)cc1)N1CCc2nc(C3CCNCC3)ncc2C1,Percent Effect,"30.3 µM, […]",-22.35%
O=S(=O)(c1ccccc1Cl)N1CCc2nc(C3CCNCC3)ncc2C1,Percent Effect,"30 µM, 30.03 µM",50.23%
Cc1nc(C2CCCN2Cc2nc(C3CC3)no2)no1 (centres undefined),Percent Effect,30 µM,21.89%
CCCN(CCC)C(=O)c1cc(CN2CCC(O)CC2)on1,Percent Effect,"30.3 µM, […]",36.24%
CCn1ncc(Cn2cc(Cl)c(N)n2)c1C,Percent Effect,"30.3 µM, […]",-8.997%
COc1ccnc(CNc2nc(C)nc3ccsc23)c1,Percent Effect,"30.3 µM, […]",56.7%
COc1ccnc(CNc2nc(C)nc(C)c2C)c1,Percent Effect,"30.3 µM, […]",39.23%
Cc1nc(NCc2noc(C3CCCO3)n2)c2sccc2n1 (centres undefined),Percent Effect,"30.3 µM, […]",29.04%
CCc1csc(C2CCCN(C(=O)c3ccc4c(c3)OCO4)C2)n1 (centres undefined),Percent Effect,"30.3 µM, […]",-18.73%
Cc1ccc(S(=O)(=O)N2CC(C)Oc3ncccc32)c(C)c1 (centres undefined),Percent Effect,"30.3 µM, […]",55.69%
CC1CN(S(=O)(=O)c2ccc(F)cc2F)c2cccnc2O1 (centres undefined),Percent Effect,"30.3 µM, […]",30.4%
Cc1ccc(S(=O)(=O)N2CC(C)Oc3ncccc32)c(F)c1 (centres undefined),Percent Effect,"30.3 µM, […]",21.87%
CN(CC1(CO)CCC1)C(=O)c1cc(COc2ccccc2F)[nH]n1,Percent Effect,"30.3 µM, […]",-17.63%
COc1ccc2c(c1)CCCN(CC(=O)NCC1CCCO1)C2 (centres undefined),Percent Effect,"30.3 µM, […]",55.19%
COc1ccc2c(c1)CCCN(C(=O)NCC1CCCO1)C2 (centres undefined),Percent Effect,"30.3 µM, […]",6.687%
COc1ccc2c(c1)CN(CC(=O)NC1CCCC1)CC2,Percent Effect,"30.3 µM, […]",-7.68%
CC(=O)NC(C)C(=O)N(Cc1ccc(C)c(C)c1)C1CC1 (centres undefined),Percent Effect,"30.3 µM, […]",-3.591%
COc1ccccc1-c1ncc(CN2C[C@H](O)[C@@H](N3CCCC3)C2)s1,Percent Effect,"30.3 µM, […]",4.457%
COc1ccccc1-c1ncc(CN2C[C@@H](N(C)C)[C@H](C(C)C)C2)s1,Percent Effect,"30.3 µM, […]",52.36%
COc1ccccc1-c1ncc(CN2CCCC[C@H](N(C)C)C2)s1,Percent Effect,"30.3 µM, […]",36.23%
CNC(=O)CN1CC[C@H]2CN(C(=O)c3ccc(C)cc3)C[C@H]2C1.O=C(O)C(F)(F)F,Percent Effect,"30.3 µM, […]",2.501%
CCN1CCn2c(C)cnc2C12CCN(C(=O)N(C)C)CC2.O=C(O)C(F)(F)F.O=C(O)C(F)(F)F,Percent Effect,"30.3 µM, […]",6.426%
CC(C)c1cc(C(=O)N2CCOCC2CC(=O)c2ccco2)nn1C (centres undefined),Percent Effect,"30.3 µM, […]",-24.4%
Cc1nn(-c2ccccc2Cl)c(C)c1CCC(=O)O,Percent Effect,"30.3 µM, […]",-26.02%
CC(C)c1ccc(C(CN)N2CCc3sccc3C2)cc1 (centres undefined),Percent Effect,"30.3 µM, […]",82.67%
NCC(c1ccccc1)N1CCc2sccc2C1 (centres undefined),Percent Effect,"30 µM, 30.03 µM",28.55%
NCC(c1ccc(Cl)cc1)N1CCc2sccc2C1 (centres undefined),Percent Effect,"30.3 µM, […]",40.17%
O=C(NCCSC1CCCC1)c1ccc(F)cc1F,Percent Effect,"30.3 µM, […]",24.13%
COc1ccccc1N1CCN(C(=O)Cn2nc(C)c(Cl)c2C)CC1,Percent Effect,"30.3 µM, […]",31.83%
c1ccc2oc(CCCN3CCCC(Cn4cncn4)C3)nc2c1 (centres undefined),Percent Effect,30 µM,8.044%
Cc1cc(C(=O)N2C[C@H]3CC[C@@H]2CN(Cc2ccccn2)C3)nc(C)n1,Percent Effect,"30.3 µM, […]",16.91%
CC(=O)Nc1ccc(CNCC(O)c2ccc(Cl)cc2)cc1 (centres undefined),Percent Effect,"30.3 µM, […]",-0.7096%
CC(C)Nc1ncnc2c1CCN(c1cc(C(F)(F)F)ncn1)CC2,Percent Effect,"30.3 µM, […]",9.513%
CCN(C(=O)NCc1ccccc1OC(F)F)C(C)c1cccnc1 (centres undefined),Percent Effect,"30.3 µM, […]",43.41%
CCOc1ccccc1CNC(=O)N(CC)C(C)c1cccnc1 (centres undefined),Percent Effect,"30.3 µM, […]",14.76%
CCN(C(=O)NCc1ccc(C)cc1OC)C(C)c1cccnc1 (centres undefined),Percent Effect,"30.3 µM, […]",51.84%
Cc1ccc2c(n1)N(Cc1cccnc1)CCN(C(=O)C1CC=CC1)C2,Percent Effect,"30.3 µM, […]",-19.75%
Cc1ccc2c(n1)N(Cc1cccnc1)CCN(Cc1cnn(C)c1)C2,Percent Effect,"30.3 µM, […]",76.22%
Cc1ccc2c(n1)N(CC1CC1)CCN(Cc1cnn(C)c1)C2,Percent Effect,"30.3 µM, […]",26.83%
Cc1nn(C)c(Cl)c1C1CCCN1C(=O)c1nccnc1N (centres undefined),Percent Effect,"30 µM, 30.03 µM",1.892%
CC(NC(=O)NCCCn1cncn1)c1ccccc1Cl (centres undefined),Percent Effect,"30 µM, 30.03 µM",-19.77%
O=C(O)Cc1cnc(-c2c(Cl)cccc2Cl)s1,Percent Effect,"30.3 µM, […]",39.96%
Cc1noc([C@H]2C[C@H]3OCC[C@H]3N(Cc3ccc(F)cc3)C2)n1.O=C(O)C(F)(F)F,Percent Effect,"30.3 µM, […]",51.58%
Cc1noc([C@H]2C[C@H]3OCC[C@H]3N(Cc3ccc4c(c3)OCO4)C2)n1.O=C(O)C(F)(F)F,Percent Effect,"30 µM, 30.03 µM",25.3%
CCc1ccc(CN2C[C@@H](c3nc(C)no3)C[C@H]3OCC[C@H]32)o1.O=C(O)C(F)(F)F,Percent Effect,"30.3 µM, […]",-6.961%
Cc1cccnc1NC(=O)c1ccc(F)c(S(=O)(=O)NC2CC2)c1,Percent Effect,"30.3 µM, […]",2.163%
CC(=O)Nc1ncc(S(=O)(=O)Nc2cccc(O)c2)s1,Percent Effect,"30.3 µM, […]",53.03%
CC(=O)Nc1ncc(S(=O)(=O)Nc2cccc(F)c2)s1,Percent Effect,"30.3 µM, […]",-21.07%
CC(=O)Nc1ncc(S(=O)(=O)Nc2cccc(C)c2)s1,Percent Effect,"30.3 µM, […]",11.84%
Cc1cnc(N2CC[C@@H]3O[C@@H](COCC(=O)N(C)C)CC[C@@H]32)nc1.O=C(O)C(F)(F)F,Percent Effect,"30.3 µM, […]",58.41%
CN(C)C(=O)COC[C@@H]1CC[C@H]2[C@H](CCN2c2ncccn2)O1.O=C(O)C(F)(F)F,Percent Effect,"30.3 µM, […]",37.88%
Cc1cnc(N2CC[C@@H]3OC(COCC(=O)N(C)C)CC[C@@H]32)nc1.O=C(O)C(F)(F)F (some centres undefined),Percent Effect,"30.3 µM, […]",4.675%
CC(=O)N1CCC2(CC1)CC(C(C)C)=NO2,Percent Effect,"30.3 µM, […]",-2.802%
Cc1ccsc1CN(c1nc(CCN)nc2ccccc12)C1CC1,Percent Effect,"30.3 µM, […]",40.33%
CN(C)CCN1CC[C@@H]2[C@@H]1CCN2C(=O)c1cccc(Cl)c1,Percent Effect,"30.3 µM, […]",54.02%
CCOc1ccccc1NC(=O)CN(C)Cc1ccccc1Cl,Percent Effect,"30.3 µM, […]",52.93%
Cc1cccc(OCC2CCCN(C(=O)CN(C)C3CCNCC3)C2)c1 (centres undefined),Percent Effect,"30.3 µM, […]",48.81%
O=C1CCCc2[nH]c(=O)c(C(=O)N3CCc4ccccc4C3)cc21,Percent Effect,"30.3 µM, […]",0.8668%
CCCC(C#N)NC(=O)Cc1csc(CC)n1 (centres undefined),Percent Effect,"30.3 µM, […]",15.43%
COCCc1noc(C2CCN(S(=O)(=O)c3cccs3)CC2)n1,Percent Effect,"30.3 µM, […]",57.18%
O=C(O)C(F)(F)F.O=C(c1ccno1)N1CCO[C@@H]2CC(COCc3ccccn3)C[C@H]21 (some centres undefined),Percent Effect,"30.3 µM, […]",6.888%
Cc1cc(Nc2ccccn2)nc(C2CCCN(CCO)C2)n1.O=CO (centres undefined),Percent Effect,"30.3 µM, […]",32.66%
Cn1cc(CN2CCC[C@]3(C[C@@H](Oc4ncccc4F)CO3)C2)cn1.O=C(O)C(F)(F)F.O=C(O)C(F)(F)F,Percent Effect,"30.3 µM, […]",62.31%
Cc1ccc(CN2CCc3nc(C(C)C)nc(O)c3CC2)s1,Percent Effect,"30.3 µM, […]",14.32%
COc1ncccc1C(=O)N1CCC(c2nc3c(C)cccc3[nH]2)CC1,Percent Effect,"30.3 µM, […]",-25.37%
Cc1ccc(Br)cc1NC(=O)NC1CCC2(C1)OCCO2 (centres undefined),Percent Effect,"30.3 µM, […]",23.67%
CO[C@H]1CCN(C(=O)c2cc(C)on2)C[C@@H]1Cc1ccccc1,Percent Effect,"30.3 µM, […]",-10.42%
COCC(=O)N1CCCC(COc2ccccc2C)C1 (centres undefined),Percent Effect,"30.3 µM, […]",0.2743%
Cc1ccccc1CC1(CO)CCCN(c2ncccc2C#N)C1 (centres undefined),Percent Effect,"30 µM, 30.03 µM",15.87%
CC(C1CC1)N(C(=O)CNc1ccc(C#N)cc1)C1CC1 (centres undefined),Percent Effect,"30.3 µM, […]",26.89%
Cc1cc(N2CCC(N(C)C(=O)c3ccccc3)CC2)nc(C)n1,Percent Effect,"30 µM, 30.03 µM",62.61%
Nc1nnc(CCNC(=O)c2cccc(C3CCCNC3)c2)s1 (centres undefined),Percent Effect,"30.3 µM, […]",5.236%
Cc1noc(C)c1CN1CCOCC12CCN(c1ncccn1)CC2.O=C(O)C(F)(F)F,Percent Effect,"30.3 µM, […]",49.21%
Cc1cc(C(=O)N2CCCC2c2nnc3n2CCCCC3)on1 (centres undefined),Percent Effect,"30.3 µM, […]",34.8%
COc1ncccc1C(=O)N1CCC2(CC1)CC(OC)CO2.O=C(O)C(F)(F)F (centres undefined),Percent Effect,"30.3 µM, […]",56.73%
O=C(O)C(F)(F)F.O=S(=O)(NC1CCC12CCN(CC1CCOCC1)CC2)c1ccccc1 (centres undefined),Percent Effect,"30.3 µM, […]",17.74%
O=C1CO[C@H]2CN(Cc3ccc(F)c(F)c3)C[C@H]2N1,Percent Effect,"30.3 µM, […]",13.71%
Cc1nc(COC(=O)c2cccc3c2OCCO3)cs1,Percent Effect,"30.3 µM, […]",-13.85%
CCOC(=O)c1ccccc1NC(=O)CN(C)Cc1ccccc1Cl.O=C(O)C(=O)O,Percent Effect,"30.3 µM, […]",23.74%
Cc1csc(N2CCN(Cc3cscn3)CC2C)n1 (centres undefined),Percent Effect,"30.3 µM, […]",-18.36%
CCc1nc(C2CCCN2Cc2nc(CCOC)no2)no1 (centres undefined),Percent Effect,"30 µM, 30.03 µM",14.38%
CC(=O)c1ccc(C(=O)N2CCCCC2c2nc[nH]n2)cc1 (centres undefined),Percent Effect,"30.3 µM, […]",66.49%
Cc1cc(NCc2ccc(S(N)(=O)=O)cc2)nc(C)n1,Percent Effect,"30.3 µM, […]",22.51%
c1ccc(CN2CCC(CCNc3ncnc4c3CCNCC4)C2)cc1 (centres undefined),Percent Effect,"30.3 µM, […]",-39.7%
Cc1csc(N2CCN(Cc3cnc(C)s3)CC2C)n1 (centres undefined),Percent Effect,"30 µM, 30.03 µM",50.44%
CC(C)Oc1ncccc1CNC(=O)NC(C)c1cccs1 (centres undefined),Percent Effect,"30.3 µM, […]",19.58%
NC(=O)C1CCCN(S(=O)(=O)c2cnn(-c3ccccc3)c2)C1 (centres undefined),Percent Effect,"30.3 µM, […]",13.13%
Cc1ccc(SCCCNC(=O)c2cn([C@H]3CC[C@@H](N)CC3)nn2)cc1,Percent Effect,"30.3 µM, […]",94.34%
CC(CN1CCCC1=O)NC(=O)Nc1cccnc1-n1cccn1 (centres undefined),Percent Effect,"30.3 µM, […]",-2.319%
CNS(=O)(=O)c1cccc(CNc2ccc(C(F)(F)F)nn2)c1,Percent Effect,"30 µM, 30.03 µM",12.97%
O=C(N1CCOCC1)N1CCc2ncnc(NC3CCC3)c2CC1.O=C(O)C(F)(F)F,Percent Effect,"30.3 µM, […]",14.85%
Cc1noc([C@H]2C[C@H]3CN(C(=O)C4CCOCC4)CC[C@@H]3O2)n1,Percent Effect,"30.3 µM, […]",60.92%
COc1ccccc1C1(CNc2snc(Cl)c2C#N)CCCC1,Percent Effect,"30.3 µM, […]",7.398%
O=C1CC(c2cccnc2)c2c(c(C(=O)O)cn2-c2ccc(Cl)cc2)N1 (centres undefined),Percent Effect,"30.3 µM, […]",19.15%
Cc1cncc(C(=O)N2CCC3(CC2)NC(=O)CC3c2ccccc2)c1.O=C(O)C(F)(F)F (centres undefined),Percent Effect,"30.3 µM, […]",4.194%
CCS(=O)(=O)N1CCN(Cc2cccnc2)c2nc(C)ccc2C1.O=C(O)C(F)(F)F.O=C(O)C(F)(F)F,Percent Effect,"30.3 µM, […]",32.81%
CCc1c(C)sc2c1c(N)nc(=O)n2CCCN(C)C,Percent Effect,"30.3 µM, […]",34.84%
FC1(F)CCN(Cc2cccnc2)CC12CCN(c1ccccc1)C2.O=C(O)C(F)(F)F.O=C(O)C(F)(F)F.O=C(O)C(F)(F)F (centres undefined),Percent Effect,"30.3 µM, […]",99.13%
CSCCC(O)C(=O)N1CCC(OCc2cccnc2)CC1 (centres undefined),Percent Effect,"30.3 µM, […]",-15.88%
CCN(CC)C(=O)c1ccn(COc2ccccc2)n1,Percent Effect,"30 µM, 30.03 µM",25.56%
O=C1CC(c2cccnc2)c2c(c(C(=O)O)cn2-c2cccc(F)c2)N1 (centres undefined),Percent Effect,"30.3 µM, […]",52.29%
CC(C)(C)NC(=O)C1CSCN1S(=O)(=O)c1ccccc1F (centres undefined),Percent Effect,"30.3 µM, […]",-3.758%
Cc1noc([C@@]23CCO[C@@H]2CCN(C(=O)C2CCOCC2)C3)n1,Percent Effect,"30 µM, 30.03 µM",-29.55%
